From PubChem BioAssay (NCATS) come the findings set out here.

The target in test [1] is ATP-dependent 6-phosphofructokinase (Trypanosoma brucei brucei) (UniProt O15648). Put plainly: qHTS Assay to Find Inhibitors of T. brucei phosphofructokinase: hit validation (AID 492961).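 Also: luminescence reports ADP formed as PFK phosphorylates fructose-6-phosphate with ATP; series mostly up to about 51 µM; % is scaled to controls: 0 for no effect and ±100 for the full control effect.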 The method, boiled down: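 PFK 1.25 nM, F6P 0.5 mM, ATP 0.1 mM, MgCl2 5 mM, 0.1 M TEA pH 8.0, Tween20 0.01%, BSA 0.1%; 45 min RT. ADP-Glo two-step detection, luminescence. qHTS titration; curve fitting with curve-class categorization.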
A general note: Quantitative high-throughput screening tests each substance at several concentrations.

For test [2], the target named is M-phase phosphoprotein 8 (Homo sapiens) (UniProt Q99549). The test can be described thus: qHTS Validation Assay for Inhibitors for MPP8 Chromodomain Interactions with Methylated Histone Tails (AID 488949).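 Also: 50 nM MPP8 with 50 nM peptide preformed then compounds added for 30 min; AlphaScreen signal from MPP8 chromodomain bound to biotinylated H3K9me3 peptide; top concentration of the series differs between compounds; % is scaled to controls: 0 for no effect and ±100 for the full control effect; nearly all actives have a fitted effect of over 55% in size.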 The method in brief: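 50 nM MPP8 + 50 nM b-H3K9me3 peptide, PBS pH 7.4/0.01% Tween-20, 30 min RT; + cpd 30 min RT; + AlphaScreen donor/Ni-chelate acceptor beads 10 ug/mL final, 30 min dark; luminescence read.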

Test [3] has as its target Thyrotropin-releasing hormone receptor (Homo sapiens) (UniProt P34981). The test can be described thus: qHTS for Small Molecule Agonists and Allosteric Enhancers of Human TRH Receptor: Validation Screen for Agonists (AID 493127;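 active = calcium activation more than 3 SD above the typical response in the agonist read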;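 also: intracellular calcium rise by fluo-8 fluorescence before TRH EC20 addition; 0% is about no effect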). To be noted: TRH receptor agonist cell assay; at 2 µM; stronger effect = higher value. The method in brief:
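Compounds are added by online pintool to dye-loaded TRHR cells while fluorescence is recorded every second. A rise in calcium signal during the agonist read marks activation; a later 10 nM TRH addition (EC20) serves the separate enhancer mode.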

Test [4] can be described thus: Validation screen for small molecules that induce DNA re-replication in SW480 colon adenocarcinoma cells (AID 504364). Also: 0% is about no effect. The method in brief: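 Image-based qHTS: compounds were incubated with SW480 cells for 48 hr, nuclei stained with Hoechst, and per-nucleus fluorescence intensity scanned to flag cells with excess DNA content.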
Test [5] can be described thus: Quantitative high throughput screen for delayed death inhibitors of the malarial parasite plastid, 48 hour incubation (AID 488752). Also: nearly all actives have a fitted effect of over 65% in size. Also: potency is read from the fitted curve at half-maximal effect. The method, boiled down: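 First, compound was pinned into RPMI 1640 medium containing 0.5% Albumax. Next, reporter-parasite-infected erythrocytes were added to 2% hematocrit and 0.1% parasitemia. After 48 h at 37 C under 5% CO2, luciferase detection reagent was added and luminescence read.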

Test [6] concerns the target Thioredoxin reductase 1, cytoplasmic (Rattus norvegicus) (UniProt O89049). Put plainly: qHTS Assay for Substrates of Mammalian Selenoprotein Thioredoxin Reductase 1 (TrxR1) (AID 488772).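 Also: series mostly up to about 57 µM; 0% is about no effect; a drop in NADPH fluorescence below the no-compound background marks a TrxR1 substrate.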 The method in brief:
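In this dual-purpose format, potential substrates are identified from the first fluorescence read after selenite addition, not from the 8-minute delta. Rat enzyme is preincubated with NADPH and then with compound at ~22 deg C.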

For test [7] the target is unchanged. Put plainly: qHTS Assay for Inhibitors of Mammalian Selenoprotein Thioredoxin Reductase 1 (TrxR1) (AID 488773).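 Also: drop in NADPH fluorescence over an 8 min run after selenite addition; series mostly up to about 57 µM; % is scaled to controls: 0 for no effect and ±100 for the full control effect; nearly all actives have a fitted effect of over 40% in size.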 The method in brief:
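Inhibition is scored from the loss of NADPH fluorescence between first and last reads of an 8-min kinetic run. Selenite (400 uM) was the substrate, added after 15 min compound preincubation at room temperature.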

Test [8] addresses Flap endonuclease 1 (Homo sapiens) (UniProt P39748). Put plainly: qHTS Validation Assay for the Inhibitors of Human Flap endonuclease 1 (FEN1) (AID 488816). Also: % is scaled to controls: 0 for no effect and ±100 for the full control effect. The method in brief:
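Steps: add FEN1 (10 nM reagent) or buffer only; pin compounds; hold 15 min at room temperature; start with substrate, 50 nM final; read at 0 and 15 min; correct, normalize and fit a four-parameter Hill curve.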

Test [9] addresses Chromobox protein homolog 1 (Homo sapiens) (UniProt P83916). The test can be described thus: qHTS Validation Assay for Inhibitors of HP1-beta Chromodomain Interactions with Methylated Histone Tails (AID 488953).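 Also: loss of AlphaScreen luminescence from HP1-beta binding biotinylated H3K9me3 peptide; series mostly up to about 110 µM; % is scaled to controls: 0 for no effect and ±100 for the full control effect; nearly all actives have a fitted effect of over 50% in size.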 The method, boiled down:
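Disruption of preformed HP1-beta:H3K9me3 peptide complexes (both 50 nM, PBS pH 7.4 with 0.01% Tween-20) is measured by AlphaScreen after 30 min compound exposure at room temperature, using streptavidin donor and nickel chelate acceptor beads at 10 ug/mL final.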

For test [10], the target named is Methanococcus maripaludis chaperonin (MmCpn) (UniProt Q6LX38). Put plainly: High-Throughput Screening for Modulators of Cytosolic Chaperonin Activity: MmCpn Primary Screen (AID 488978).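 Also: 50 nM MmCpn enzyme hydrolysing 30 µM ATP at 37 °C; 0% is about no effect.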 The method in brief:
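Steps: chaperonin 50 nM final; add compound, 5 min RT; start with ATP, 30 uM final; hold 10 min at 37C; add ADP Transcreener HTRF reagent, 5 min; read ex 320, em 590 and 665 nm.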

The target in test [11] is Transient receptor potential cation channel subfamily V member 1 (Homo sapiens) (UniProt Q8NER1). The test can be described thus: HTS Assay for Compounds that Act as Enhancers of the Vanilloid Receptor 1 (AID 488979). Also: 0% is about no effect. The method, boiled down: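 TRPV1-expressing cells loaded with Fluo-8 calcium dye; compounds added and calcium influx read kinetically for 3 min (agonist phase), then capsaicin at EC20 added and read 2 min more for enhancement. Fluorescence ex 480/em 520 nm.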

The target in test [12] is Thyrotropin receptor (Homo sapiens) (UniProt P16473). The test can be described thus: qHTS Assay for Antagonists of the Thyroid Stimulating Hormone Receptor (AID 488980). Also: series mostly up to about 58 µM; 0% is about no effect. The method, boiled down:
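Readout is cAMP by HTRF competition between cellular cAMP and cAMP-d2 for a cryptate-labelled antibody. Antagonism was assessed in TSHR-transfected HEK293 cells stimulated with 4 nM TSH (EC80, final) in the presence of RO 20-1724.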

Test [13] addresses D(1A) dopamine receptor (Homo sapiens) (UniProt P21728). Put plainly: HTS Assay for Allosteric Agonists of the Human D1 Dopamine Receptor: Primary Screen for Potentiators (AID 488982). Also: 0% is about no effect. The method, boiled down:
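Tetracycline-induced HEK293 T-REx cells force-coupled to calcium signalling were incubated overnight at 30 C and dye-loaded at room temperature. Calcium flux over 180 s after compound addition flagged agonists; a further 180 s read after EC20 dopamine flagged potentiators.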

The target is the same in test [14]. The test can be described thus: HTS Assay for Allosteric Agonists of the Human D1 Dopamine Receptor: Primary Screen for Antagonists (AID 488983).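 Also: calcium flux response to an EC80 dopamine challenge measured with no-wash dye; % is scaled to controls: 0 for no effect and ±100 for the full control effect; nearly all actives have a fitted effect of over 65% in size.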 The method in brief:
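Kinetic fluorescence at 1 cycle/sec tracked intracellular calcium in force-coupled, tetracycline-inducible HEK293 T-REx D1 cells. Loss of response to an EC80 dopamine dose, given 180 s after compound, marked antagonists.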

Test [15] can be described thus: Validation screen for small molecules that induce genotoxicity in human embryonic kidney (HEK293T) cells expressing luciferase-tagged ELG1 (AID 493106). Also: 0% is about no effect. The method in brief:
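Cells were dispensed at 2,000 per well, then 23 nL compound or DMSO was pinned in. After 16 hr at 37 °C and 5% CO2, ONE-Glo reagent was added. Luciferase activity was measured following 30 min at room temperature.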

Test [16] can be described thus: Nrf2 qHTS screen for inhibitors: Validation (AID 493153; active = well fitted inhibition curve with a large enough effect in the main read-out, with a control signal flat, not every such curve was filed as active). To be noted: viability change: measured here: cytotoxicity max response. The method, boiled down:
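A549 ARE_Fluc, 5% FBS OPTI-MEM; cpd titration, 18-24 h, 37°C/5% CO2. Read 1: CellTiter-Fluor (Ex 405/Em 525), cytotox. Read 2: luciferase lum, Nrf2 activity.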

Test [17] is described as follows: qHTS for Inhibitors of Cell Surface uPA Generation: Validation Assay (AID 493164).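 Also: RAW 264.7 macrophage cells exposed to compound for 18 h; 0% is about no effect.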 The method, boiled down: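 ATP-Lite luminescence read-out: ATP remains high when uPA activity-dependent LF translocation into the cytoplasm is blocked. RAW 264.7 cells, 18 h compound exposure at 37 C; 7-point titration, 2.45 nM to 38.3 uM final.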
For test [18], the target named is Galactokinase (Homo sapiens) (UniProt P51570). Put plainly: qHTS Validation Assay for Inhibitors of Human Galactokinase (GALK) (AID 493189). Also: 0% is about no effect. The method in brief: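 5 nM GALK / 100 uM galactose / 35 uM ATP, 20 mM HEPES pH8.0, 5 mM MgCl2, 60 mM NaCl, 1 mM DTT, 0.01% BSA (final). RT 1 h; Kinase-Glo Plus luminescence.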
The target in test [19] is Peptidyl-prolyl cis-trans isomerase NIMA-interacting 1 (Homo sapiens) (UniProt Q13526). The test can be described thus: qHTS Validation Assay to Find Inhibitors of Pin1 (AID 504536; active = well fitted inhibition curve with a large enough effect in the polarisation, with a control signal flat, not every such curve was filed as active; the % refers to the polarisation;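 also: 0% = full Pin1 enzyme wells and -100% = no-enzyme wells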). The method in brief:
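Fluorescence polarization competition: compounds (titration) displace HiFluor-488-labeled Pin1-1b peptide from Pin1 (0.3 uM final) in pH 7.5 HEPES buffer with DTT, 10 min at room temperature; %Activity normalized to no-enzyme wells, curves fitted.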

Test [20] deals with ATPase family AAA domain-containing protein 5 (Homo sapiens) (UniProt Q96QE3). Put plainly: Validation screen for small molecules that inhibit ELG1-dependent DNA repair in human embryonic kidney (HEK293T) cells expressing luciferase-tagged ELG1 (AID 493107).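 Also: cells co-treated with the DNA-damaging agent 5-fluorouridine alongside compound; series mostly up to about 46 µM; % is scaled to controls: 0 for no effect and ±100 for the full control effect; inhibitors lower the ELG1-luciferase luminescence signal; nearly all actives have a fitted effect of over 70% in size.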 The method in brief:
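Cells are dispensed in 1536-well format, then 5-fluorouridine and compound are pinned in. After a 16 hr incubation at 37 °C and 5% CO2, ONE-Glo is added and luciferase measured on a CCD imager.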

Molecules are shown by their SMILES. Inconclusive results are not listed. Activity calls are given as the source filed them. Unless noted, calls follow the shape of the dose curve; as a rule, active = well fitted curve in the direction sought with a large enough effect; inconclusive = small, poorly fitted or top-dose-only effect, or another doubt; inactive = no such curve, though single readings can be large; an effect the other way counts as inactive or inconclusive.

ATPase family AAA domain-containing protein 5 (Homo sapiens), sequence (Q96QE3 whole entry, looked up, the tested form may be a part): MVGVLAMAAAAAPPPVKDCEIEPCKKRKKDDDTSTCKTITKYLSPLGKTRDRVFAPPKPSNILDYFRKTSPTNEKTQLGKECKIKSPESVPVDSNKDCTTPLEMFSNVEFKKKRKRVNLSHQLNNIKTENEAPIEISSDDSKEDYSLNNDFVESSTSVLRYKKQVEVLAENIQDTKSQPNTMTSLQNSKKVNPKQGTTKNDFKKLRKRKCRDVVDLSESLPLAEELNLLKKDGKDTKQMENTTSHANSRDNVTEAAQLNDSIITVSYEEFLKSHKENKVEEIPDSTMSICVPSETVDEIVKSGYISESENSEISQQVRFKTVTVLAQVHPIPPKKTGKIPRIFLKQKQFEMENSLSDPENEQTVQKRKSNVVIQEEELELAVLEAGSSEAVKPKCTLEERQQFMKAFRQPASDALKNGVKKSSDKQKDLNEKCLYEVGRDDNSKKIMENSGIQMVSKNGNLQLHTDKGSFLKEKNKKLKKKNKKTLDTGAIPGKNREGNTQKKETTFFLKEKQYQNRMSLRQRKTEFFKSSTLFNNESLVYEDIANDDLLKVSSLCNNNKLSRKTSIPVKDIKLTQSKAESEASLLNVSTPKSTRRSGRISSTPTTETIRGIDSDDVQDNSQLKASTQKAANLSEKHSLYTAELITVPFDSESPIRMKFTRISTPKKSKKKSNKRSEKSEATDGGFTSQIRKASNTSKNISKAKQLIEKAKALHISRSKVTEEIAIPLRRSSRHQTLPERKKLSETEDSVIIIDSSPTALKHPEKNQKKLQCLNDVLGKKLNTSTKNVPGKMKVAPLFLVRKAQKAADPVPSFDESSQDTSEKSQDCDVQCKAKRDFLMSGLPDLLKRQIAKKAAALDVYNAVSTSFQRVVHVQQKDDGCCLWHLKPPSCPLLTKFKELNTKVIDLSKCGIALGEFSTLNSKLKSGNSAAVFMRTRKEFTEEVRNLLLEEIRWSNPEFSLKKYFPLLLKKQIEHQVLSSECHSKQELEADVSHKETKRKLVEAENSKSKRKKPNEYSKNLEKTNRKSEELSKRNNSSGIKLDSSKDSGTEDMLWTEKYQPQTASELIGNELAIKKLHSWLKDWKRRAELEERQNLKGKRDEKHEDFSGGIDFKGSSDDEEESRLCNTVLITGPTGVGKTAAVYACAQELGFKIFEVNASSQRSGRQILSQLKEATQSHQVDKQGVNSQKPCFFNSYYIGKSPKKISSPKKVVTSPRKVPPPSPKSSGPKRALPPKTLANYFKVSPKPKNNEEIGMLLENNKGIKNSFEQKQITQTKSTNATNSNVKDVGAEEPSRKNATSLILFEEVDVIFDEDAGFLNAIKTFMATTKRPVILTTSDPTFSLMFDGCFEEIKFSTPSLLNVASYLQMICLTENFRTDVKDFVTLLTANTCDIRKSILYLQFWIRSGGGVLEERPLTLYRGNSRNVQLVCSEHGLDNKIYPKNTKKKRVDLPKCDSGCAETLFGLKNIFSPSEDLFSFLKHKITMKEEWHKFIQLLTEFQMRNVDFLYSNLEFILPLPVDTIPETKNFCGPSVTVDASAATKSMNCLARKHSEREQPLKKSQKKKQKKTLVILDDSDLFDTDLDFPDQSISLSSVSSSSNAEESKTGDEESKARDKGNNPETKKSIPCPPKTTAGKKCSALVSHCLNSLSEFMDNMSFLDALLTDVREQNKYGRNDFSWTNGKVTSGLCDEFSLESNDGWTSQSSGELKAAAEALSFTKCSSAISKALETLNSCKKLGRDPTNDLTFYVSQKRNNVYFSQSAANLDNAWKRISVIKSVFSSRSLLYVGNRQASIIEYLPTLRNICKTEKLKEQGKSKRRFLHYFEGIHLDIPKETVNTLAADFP
D(1A) dopamine receptor (Homo sapiens), sequence (P21728 whole entry, looked up): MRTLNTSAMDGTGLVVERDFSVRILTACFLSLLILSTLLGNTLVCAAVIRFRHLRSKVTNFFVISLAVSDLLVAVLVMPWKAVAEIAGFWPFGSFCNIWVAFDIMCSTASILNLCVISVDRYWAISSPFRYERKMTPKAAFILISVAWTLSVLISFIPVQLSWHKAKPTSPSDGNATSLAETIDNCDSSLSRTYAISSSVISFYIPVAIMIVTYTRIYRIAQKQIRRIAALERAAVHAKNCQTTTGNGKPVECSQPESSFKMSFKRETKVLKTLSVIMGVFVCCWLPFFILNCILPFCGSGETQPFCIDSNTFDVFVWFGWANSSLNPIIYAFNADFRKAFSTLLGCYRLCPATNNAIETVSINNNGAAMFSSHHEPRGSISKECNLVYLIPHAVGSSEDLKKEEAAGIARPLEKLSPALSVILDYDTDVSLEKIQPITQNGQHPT
Flap endonuclease 1 (Homo sapiens), sequence (P39748 whole entry, looked up): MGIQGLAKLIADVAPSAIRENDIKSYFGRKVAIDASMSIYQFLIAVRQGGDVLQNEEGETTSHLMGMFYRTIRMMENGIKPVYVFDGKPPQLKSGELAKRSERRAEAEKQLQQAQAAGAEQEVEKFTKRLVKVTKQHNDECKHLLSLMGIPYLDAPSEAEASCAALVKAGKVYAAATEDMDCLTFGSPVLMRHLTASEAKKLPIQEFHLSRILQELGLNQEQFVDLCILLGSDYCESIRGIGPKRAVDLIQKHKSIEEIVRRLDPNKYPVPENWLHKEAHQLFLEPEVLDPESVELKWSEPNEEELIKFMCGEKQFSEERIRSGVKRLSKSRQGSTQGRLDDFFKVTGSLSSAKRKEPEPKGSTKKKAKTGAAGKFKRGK
Thyrotropin-releasing hormone receptor (Homo sapiens), sequence (P34981 whole entry, looked up): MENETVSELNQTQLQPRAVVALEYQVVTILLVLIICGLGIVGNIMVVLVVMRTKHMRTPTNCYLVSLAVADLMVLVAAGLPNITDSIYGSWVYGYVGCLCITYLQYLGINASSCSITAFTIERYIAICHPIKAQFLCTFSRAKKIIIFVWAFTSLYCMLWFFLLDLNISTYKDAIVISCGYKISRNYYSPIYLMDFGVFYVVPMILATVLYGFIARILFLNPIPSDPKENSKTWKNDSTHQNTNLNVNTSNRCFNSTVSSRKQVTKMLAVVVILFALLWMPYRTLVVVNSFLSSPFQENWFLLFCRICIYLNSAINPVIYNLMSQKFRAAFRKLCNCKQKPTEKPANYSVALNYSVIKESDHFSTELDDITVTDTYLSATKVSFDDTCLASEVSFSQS
Transient receptor potential cation channel subfamily V member 1 (Homo sapiens), sequence (Q8NER1 whole entry, looked up): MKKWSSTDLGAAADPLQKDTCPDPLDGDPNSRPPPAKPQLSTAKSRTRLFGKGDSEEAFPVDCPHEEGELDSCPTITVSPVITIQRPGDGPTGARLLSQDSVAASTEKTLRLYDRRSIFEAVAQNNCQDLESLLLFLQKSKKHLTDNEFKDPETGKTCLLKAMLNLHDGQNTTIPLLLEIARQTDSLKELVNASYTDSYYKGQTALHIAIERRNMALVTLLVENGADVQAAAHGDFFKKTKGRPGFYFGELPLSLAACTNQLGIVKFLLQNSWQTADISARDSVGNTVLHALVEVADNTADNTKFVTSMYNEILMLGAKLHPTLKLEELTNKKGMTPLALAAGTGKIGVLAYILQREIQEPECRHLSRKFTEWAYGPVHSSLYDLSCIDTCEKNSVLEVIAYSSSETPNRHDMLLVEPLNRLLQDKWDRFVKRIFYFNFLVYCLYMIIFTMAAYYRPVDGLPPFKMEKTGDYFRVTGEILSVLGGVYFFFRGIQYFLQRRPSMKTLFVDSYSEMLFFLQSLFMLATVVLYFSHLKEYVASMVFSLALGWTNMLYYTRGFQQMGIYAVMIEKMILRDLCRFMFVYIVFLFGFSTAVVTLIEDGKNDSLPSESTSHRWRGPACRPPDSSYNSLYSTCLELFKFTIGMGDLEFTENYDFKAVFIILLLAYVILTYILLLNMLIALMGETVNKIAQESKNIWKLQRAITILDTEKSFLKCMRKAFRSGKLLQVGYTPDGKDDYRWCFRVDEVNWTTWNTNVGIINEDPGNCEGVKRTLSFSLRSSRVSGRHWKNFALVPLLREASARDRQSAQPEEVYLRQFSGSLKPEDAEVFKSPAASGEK
ATP-dependent 6-phosphofructokinase (Trypanosoma brucei brucei), sequence (O15648 whole entry, looked up): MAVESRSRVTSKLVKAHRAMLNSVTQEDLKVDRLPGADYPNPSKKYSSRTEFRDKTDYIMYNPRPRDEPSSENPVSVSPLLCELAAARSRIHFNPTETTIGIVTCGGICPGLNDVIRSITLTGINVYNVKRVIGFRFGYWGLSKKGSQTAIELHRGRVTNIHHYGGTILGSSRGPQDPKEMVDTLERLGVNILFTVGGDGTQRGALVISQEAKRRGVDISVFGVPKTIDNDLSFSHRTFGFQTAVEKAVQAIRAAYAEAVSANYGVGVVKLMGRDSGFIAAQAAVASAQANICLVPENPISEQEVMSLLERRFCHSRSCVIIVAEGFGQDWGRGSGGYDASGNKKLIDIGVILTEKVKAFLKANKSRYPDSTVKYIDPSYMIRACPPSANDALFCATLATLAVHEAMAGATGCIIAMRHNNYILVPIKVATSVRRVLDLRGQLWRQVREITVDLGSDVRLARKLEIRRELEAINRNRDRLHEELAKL
Peptidyl-prolyl cis-trans isomerase NIMA-interacting 1 (Homo sapiens), sequence (Q13526 whole entry, looked up): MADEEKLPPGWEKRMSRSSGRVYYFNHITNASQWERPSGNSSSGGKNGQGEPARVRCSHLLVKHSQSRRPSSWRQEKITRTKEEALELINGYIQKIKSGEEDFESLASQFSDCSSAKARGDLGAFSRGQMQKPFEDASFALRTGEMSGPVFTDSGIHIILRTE
Chromobox protein homolog 1 (Homo sapiens), sequence (P83916 whole entry, looked up): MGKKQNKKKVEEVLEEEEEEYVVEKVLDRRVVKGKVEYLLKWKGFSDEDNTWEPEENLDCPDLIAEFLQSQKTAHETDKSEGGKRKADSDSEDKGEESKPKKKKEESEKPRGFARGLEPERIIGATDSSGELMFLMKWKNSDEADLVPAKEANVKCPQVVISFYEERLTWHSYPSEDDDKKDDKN

For the molecule `Cc1c(C(C)C)c(=O)n(-c2ccccc2)n1C`, the molecule was called inactive in test [1].
Turning to `O=c1c(-c2ccccc2)c1-c1ccccc1`, the result in [1] was inactive.
With `CC(C)NC[C@@H](O)COc1cccc2ccccc12`, in test [2], the Potency entry is “inactive”. In addition, the activation in test [3] is 1.94% (inactive). The molecule was called inactive in test [4].
Consider `C1CCc2nnnn2CC1`, for which the Potency result in test [5], in [2], in [9] and in test [14] was “inactive” throughout. Besides, the molecule was called inactive in test [6], in [7], in test [8], in test [10], in [11] and in test [12]. The result in test [13], in test [15], in [16], in test [17], in test [18] and in test [4] was inactive. Besides, the call in [19] was inactive. Further, in test [3], the activation is -0.375% (inactive). For the same molecule, the viability change in test [16] worked out at 4.51%.
Turning to `CNCCC(Oc1ccccc1C)c1ccccc1` (stereo not given), the Potency result in test [5], in test [2] and in [20] was “inactive” in each case. The molecule was called inactive in test [6], in test [10], in test [12], in [13], in test [1] and in test [15]. In addition, the outcome in test [16], in [17], in test [18], in test [4] and in [19] was inactive. For the same molecule, the viability change in test [16] was determined as 3.06%.
On to `C[C@@H]1C(=O)NC2=Nc3cccc(Cl)c3CN21`, for which the Potency result in test [5], in [2], in test [9], in [14] and in test [20] was “inactive” each time. For the same molecule, the molecule was classed as inactive in test [6], in test [7], in test [8], in test [10], in test [11] and in [12]. For the same molecule, the outcome in test [13], in test [1], in test [15], in test [16], in [17] and in test [18] was inactive. In addition, the molecule was classed as inactive in test [4] and in [19]. Also, the activation in test [3] is 1.06% (inactive). In addition, the viability change in [16] came to 3.84%.
As to `N[C@H](CO)C(=O)O`, the Potency entry in [5], in [2], in test [9], in [14] and in test [20] was “inactive” each time. Also, the call in [6], in [7], in test [8], in test [10], in test [11] and in [12] was inactive. Also, the outcome in test [13], in test [15], in test [16], in test [17], in [18] and in test [4] was inactive. The result in test [19] was inactive. Also, the activation in test [3] was 0.688% (inactive). Moreover, the viability change in test [16] was 0.276%.
With `CC(CCc1ccccc1)NCC(O)c1ccc(O)c(C(N)=O)c1` (stereo not given), the Potency in test [5] was 13.1 µM (active). The result in test [6], in test [7], in test [8], in [10], in test [11] and in [13] was inactive. The call in test [15], in test [16], in test [17], in test [18], in [4] and in [19] was inactive. The Potency entry in test [2], in test [9] and in test [14] was “inactive” each time. For the same molecule, the activation in [3] was 0.875% (inactive). Besides, the viability change in test [16] was -13.8%.
In the case of `CC[C@H](C)C(=O)O[C@H]1CCC=C2C=C[C@H](C)[C@H](CC[C@@H]3C[C@@H](O)CC(=O)O3)[C@H]21`, the molecule was classed as inactive in [6], in [7], in test [8], in test [10], in [16] and in test [17]. Further, the outcome in [19] was inactive. For the same molecule, the Potency entry in test [2], in test [9], in test [14] and in [20] was “inactive” throughout. In test [16], the viability change was -16.9%.
